The panel holds about 79,000 compounds, 15% with a hit somewhere; the sample as a whole holds those more often. Unmarked numbers belong to inactive results. Active and inactive are the calls of the source. No stated cut-off is given here; in the data, active means growth inhibition above about 70%; inactive means the rest. Where a SMILES comes first, the peptide text is derived from it.

Experiment [1] can be described thus: NCI Yeast Anticancer Drug Screen. Data for the rad50 strain (AID 155).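 Further: 0% = growth of vehicle-only cultures of the same strain.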 To be noted: S. cerevisiae rad50 strain growth inhibition; at 50.0 µM; active compounds read high. In outline: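 Inhibition values express reduced yeast growth in compound-treated cultures relative to vehicle-treated controls.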
Experiment [2] is described as follows: NCI Yeast Anticancer Drug Screen. Data for the mec2-1 strain (AID 157). The following applies: S. cerevisiae mec2-1 strain, at 50.0 µM, active compounds read high. The procedure, abridged: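 Each compound was tested on mec2-1 yeast, a strain altered in DNA damage repair or cell cycle control. Growth inhibition is reported relative to vehicle.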
A short description of experiment [3]: NCI Yeast Anticancer Drug Screen. Data for the sgs1 mgt1 strain (AID 161).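 Further: 0% = growth of cultures given vehicle only.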 To be noted: S. cerevisiae sgs1 mgt1 strain, at 50.0 µM, active compounds read high. The procedure, abridged:
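Inhibition of yeast growth, normalised to vehicle-treated controls, is reported for a strain bearing genetic alterations in DNA damage repair.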

The nature of experiment [4]: NCI Yeast Anticancer Drug Screen. Data for the cln2 rad14 strain (AID 165).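 Further: 0% = growth equal to vehicle treated cultures.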 The following applies: S. cerevisiae cln2 rad14 strain, at 50.0 µM, active compounds read high. The procedure, abridged:
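Test compounds were added to cln2 rad14 yeast cultures; inhibition of growth was then determined by comparison with vehicle treatment.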

Experiment [5] in a line: NCI Yeast Anticancer Drug Screen. Data for the bub3 strain (AID 167). The following applies: S. cerevisiae bub3 mutant strain, at 50.0 µM, active compounds read high. The procedure, abridged:
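Steps: expose the mutant yeast strain to compound; grow alongside vehicle-treated cultures; measure growth; express inhibition against the vehicle cultures.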

Experiment [6] is described as follows: NCI Yeast Anticancer Drug Screen. Data for the mlh1 rad18 strain (AID 175). To be noted: S. cerevisiae mlh1 rad18 strain growth inhibition; at 50.0 µM; active compounds read high. In outline: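 Inhibition values reflect reduced growth of mutant yeast versus vehicle-treated controls following compound exposure; the mutations affect DNA damage repair.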

On to `C[n+]1ccc(CCC(=O)Nc2ccccc2)cc1`, for which the growth inhibition in experiment [1] is 3.65%; in experiment [2], 24.3%; in experiment [3], -4.35%; in experiment [4], 0.3%; in experiment [5], 25.6%; in experiment [6], 3%.

Regarding `CSCCC(N)C(=O)NC(CCSC)C(=O)O` (stereo not drawn) (H-Met-Met-OH; configuration not given here), the growth inhibition was -12% in experiment [1]; -21.4% in experiment [2]; 2.4% in experiment [3]; -25.1% in experiment [4]; -8.95% in experiment [5]; -5.7% in experiment [6].

As to `CCC(=O)Nc1cc(C)c(C)cc1C`, the growth inhibition was 4.75% in experiment [1]; -10.2% in experiment [2]; -2.2% in experiment [3]; -42% in experiment [4]; 6.6% in experiment [5]; -8.4% in experiment [6].

Regarding `CC(=O)OC1CCC23COC(CC(C)C2C)C3(Cl)C1` (stereo not given), the growth inhibition in experiment [1] is -0.7%; in experiment [2] it was -4.65%; in experiment [3], -3.25%; in experiment [4], -8.1%; in experiment [5], -11.2%; in experiment [6], 5.05%.

Take `CC(NS(=O)(=O)c1cccc(C(=O)O)c1)c1ccccc1` (stereo not given): the growth inhibition was 10.3% in experiment [1]; -14.5% in experiment [2]; 0.3% in experiment [3]; -38.4% in experiment [4]; 3.25% in experiment [5]; -0.05% in experiment [6].

`CC1(C)C(=O)N(c2ccccc2)C1c1ccccc1` (stereo not given): the growth inhibition in experiment [1] was -6.2%; in experiment [2], -5.4%; in experiment [3], -1.5%; in experiment [4], -40.5%; in experiment [5], 12.1%; in experiment [6] it was -5.7%.

Turning to `O=C(OC1CCCC1)c1ccccc1`, the growth inhibition was 5.3% in experiment [1]; 9.9% in experiment [2]; -26.1% in experiment [3]; -29.1% in experiment [4]; -10.2% in experiment [5]; -2.2% in experiment [6].

Regarding `O=C(O)C(O)(O)C(O)(O)C(=O)O`, the growth inhibition is 6.35% in experiment [1]; -22.6% in experiment [2]; -4% in experiment [3]; 4.85% in experiment [4]; -5.85% in experiment [5]; -10.4% in experiment [6].

`O=C(c1ccc2ccccc2c1)C(Cl)C(Cl)c1ccccc1` (stereo not given): the growth inhibition in experiment [1] is -13.2%; in experiment [2], 10.8%; in experiment [3] it was -1.55%; in experiment [4], -15.8%; in experiment [5], 53.1%; in experiment [6] it was -6.15%.

As for `Cn1c(=N)n(CC(=O)NC23CC4CC(CC(C4)C2)C3)c2ccccc21`, the growth inhibition is 11.8% in experiment [1]; -15.4% in experiment [2]; -26.9% in experiment [3]; 2.75% in experiment [4]; 2.2% in experiment [5]; -11.6% in experiment [6].

`NNC(=O)NN1C(=O)c2cc(S(=O)(=O)O)cc3c(N)c(S(=O)(=O)O)cc(c23)C1=O`: the growth inhibition in experiment [1] was 35.2%; in experiment [2], -3.05%; in experiment [3], 14.6%; in experiment [4], 6.35%; in experiment [5], -5.45%; in experiment [6], 10.3%.

In the case of `COc1ccc(C(=O)C(c2ccccc2)c2ccccc2)cc1`, the growth inhibition in experiment [1] is 6.65%; in experiment [2], 1.95%; in experiment [3] it was -13.2%; in experiment [4] it was 4.35%; in experiment [5] it was 9.25%; in experiment [6], 6%.

Take `CC(C)(C)NC(=O)NCCCl`: the growth inhibition is 1% in experiment [1]; -11.4% in experiment [2]; -2.45% in experiment [3]; -33.9% in experiment [4]; 2.95% in experiment [5]; 5.35% in experiment [6].

For `O=C(NCCCCCCCCNC(=O)c1cccc2ccccc12)c1cccc2ccccc12`, the growth inhibition in experiment [1] was 14.2%; in experiment [2], 25%; in experiment [3] it was 2.8%; in experiment [4], -9.25%; in experiment [5], -10.4%; in experiment [6] it was 16.8%.

`NC(=O)C1C2CC3C(C2)C31` (stereo not given): the growth inhibition in experiment [1] is 2.9%; in experiment [2], 11.2%; in experiment [3], -1%; in experiment [4], -1%; in experiment [5], 3.4%; in experiment [6], 4.95%.

Regarding `O=C(Nc1ccccc1)Oc1ccc(Cl)cc1Cc1ccccc1`, the growth inhibition in experiment [1] is 99.7% (active); in experiment [2], 99.8% (active); in experiment [3], 99.8% (active); in experiment [4], 99.8% (active); in experiment [5], 99.8% (active); in experiment [6] it was 99.8% (active).

For `COc1ccc2oc(=N)c(C(N)=S)cc2c1`, the growth inhibition in experiment [1] is 28%; in experiment [2], 24.2%; in experiment [3] it was -3.45%; in experiment [4], 16.8%; in experiment [5], 7.9%; in experiment [6], -2.95%.

On to `CC(=O)Nc1nc2c(s1)CCc1ccccc1-2`, for which the growth inhibition is 49.4% in experiment [1]; 13.8% in experiment [2]; 12.8% in experiment [3]; 5.6% in experiment [4]; 10.1% in experiment [5]; 15.2% in experiment [6].

On to `O=C1CCCCC1CC1(O)C(=O)NC2CCC(Br)CC21` (stereo not given), for which the growth inhibition is -11.6% in experiment [1]; -3.3% in experiment [2]; 21.6% in experiment [3]; 8.75% in experiment [4]; 18.7% in experiment [5]; 5.6% in experiment [6].

Regarding `C1CCC(N(CCN(C2CCCCC2)C2CCCCC2)C2CCCCC2)CC1`, the growth inhibition in experiment [1] is -38.5%; in experiment [2], -32.8%; in experiment [3] it was -26.7%; in experiment [4], 15.3%; in experiment [5] it was 5.6%; in experiment [6] it was -11.9%.
